High-throughput results (PubChem BioAssay)
A selection: hits, their analogues and other compounds. The true share with any hit is near 1.5%.
RAD52 inh = RAD52 (human) annealing inhibition; recombinant RAD52 DNA annealing, FRET fluorescence; P43351; AID 651710; inhibition, % at 18.7 µM; 0.46% of 360,000 active;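 active means every replicate showing at least 50% inhibition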
Casp6 inh = caspase-6 (human) enzyme inhibition. 0.53% of 350,000 active. AID 686996. inhibition, % at 12.5 µM. purified caspase-6, Z-VEID-R110 cleavage fluorescence. P55212;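 active means mean inhibition across replicates at least about 35%, with every replicate also reaching that limit, limit read from the data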;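 further: 0% = median of neutral control wells and 100% = no fluorescence left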
Target sequence (P55212 24-179 limits assumed): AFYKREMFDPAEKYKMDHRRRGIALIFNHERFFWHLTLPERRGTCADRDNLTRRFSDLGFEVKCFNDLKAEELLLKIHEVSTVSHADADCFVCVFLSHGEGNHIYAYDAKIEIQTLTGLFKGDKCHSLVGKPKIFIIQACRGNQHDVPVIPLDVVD
Target sequence (P55212 194-293 limits assumed): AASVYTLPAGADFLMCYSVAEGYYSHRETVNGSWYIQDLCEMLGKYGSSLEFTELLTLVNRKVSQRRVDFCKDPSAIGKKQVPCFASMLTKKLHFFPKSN
NSD2 HMT inh = NSD2 (human) methyltransferase inhibition | NSD2 peptide methylation, AlphaScreen, 120 min | inhibition, % at 12.5 µM | 0.54% of 310,000 active | AID 743445; in the data active means inhibition above about 50%
MLL AF4-AF9 inh = blocks AF4 peptide binding to human AF9. P42568. AlphaScreen, biotin-AF4 peptide binding to FLAG-AF9. inhibition, % at 10 µM. 0.47% of 350,000 active. AID 651704;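 active means every replicate reaching a set inhibition limit, whatever the replicate mean, cut at about 25% in these data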;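 further: 0% = plate neutral control median and 100% = total signal loss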
miR122 inh = miR-122 inhibition in Huh7 cells | activation (reporter increase), % at 12.5 µM | AID 602342 | 0.3% of 340,000 active | Huh7 miR-122 Renilla luciferase sensor, 48 h; neutral wells = 0, positive control = 100;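 active means mean replicate activation score at least 90 and every replicate individually at or above 90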;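 further: higher luciferase means less miR-122 activity so hits act as miR-122 inhibitors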
Starred values were filed as active, the others as inactive; . = not tested or not shown; [ ] = another dose, or the depositor's remark.

SMILES | RAD52 inh | Casp6 inh | NSD2 HMT inh | MLL AF4-AF9 inh | miR122 inh
CC(C)[C@H](C)NC(=O)N(C)C[C@@H]1OCc2ccccc2-c2ccccc2C(=O)N([C@@H](C)CO)C[C@H]1C | -7 | 1 | . | 0 | .
CC1Cc2cc(S(=O)(=O)NCCc3ccccc3)ccc2N1C(=O)C1CC1 (configuration not stated) | -11 | 3 | -1 | -2 | 132*
CCN(CC)c1ccc2nc3ccc(N)cc3[n+](-c3ccccc3)c2c1 | -309 | 29 | 72* | 50* | .
Cc1ccc(S(=O)(=O)N/N=C\c2cc3c(cc2Br)OCO3)cc1 | . | . | -4 | . | 14
CCOc1cc(S(=O)(=O)Nc2cc(C)cc(C)c2)ccc1Cl | . | . | -1 | . | 118*
Cc1cc(=O)c2ccccc2[nH]1 | . | . | -4 | . | -6
Cc1ccc(S(=O)(=O)N(C)C[C@H]2Oc3ncc(-c4ccncc4)cc3C(=O)N([C@H](C)CO)C[C@@H]2C)cc1 | -8 | 0 | . | -1 | -6[16.7 µM]
CCOc1cc(C(N)=O)cc(Cl)c1OCc1ccccc1 | -9 | -3 | -4 | -2 | -2
C[C@H](CO)N1C[C@H](C)[C@@H](CN(C)Cc2ccc3c(c2)OCO3)Oc2ncc(/C=C/c3ccccc3)cc2C1=O | 16 | 2 | . | 26* | -3[16.7 µM]
OC[C@H]1[C@@H](c2ccc(C#CC3CCCC3)cc2)[C@@H]2CN(CCC(F)(F)F)CCCCN12 | 9 | 2 | . | 22 | -29[16.7 µM]
CCN1CCN(Cc2ccc(NC(=O)c3ccc(C)c(NC(=O)c4ccnnc4)c3)cc2C(F)(F)F)CC1 | -16 | -9 | . | 1 | .
Cc1noc(C)c1S(=O)(=O)Nc1ccc2c(c1)C(=O)N([C@@H](C)CO)C[C@@H](C)[C@H](CN(C)C(=O)NC1CCCCC1)OCCCC[C@@H](C)O2 | -39 | -2 | . | 0 | -1[16.7 µM]
CC(C)NC(=O)c1ccccc1NC(=O)C1CC(=O)N(C(C)C)C1 (configuration not stated) | -22 | 1 | -4 | 0 | -4
C[C@H](CO)N1C[C@H](C)[C@H](CN(C)C(=O)c2ccccc2F)Oc2cc(-c3ccc(F)cc3)ccc2S1(=O)=O | 18 | -3 | . | 2 | 0[16.7 µM]
COC(=O)c1c(NC(=O)CSc2n[nH]c(N)n2)sc(C)c1C | . | . | 0 | . | -1
CCC(=O)N1CC2(CCN(Cc3ccc(Cl)cc3)CC2)c2c([nH]c3cc(OC)ccc23)[C@H]1CO | . | . | . | 32* | .
C[C@@H]1CCCCO[C@H](CN(C)Cc2ccccc2)[C@@H](C)CN([C@@H](C)CO)C(=O)c2cc(NC(=O)NC3CCCCC3)ccc2O1 | 26 | 2 | . | 7 | 0[16.7 µM]
CN1C(=O)[C@H]2[C@@H](c3ccc(F)cc3)N3C(=O)c4ccccc4NC(=O)[C@@]3(C)[C@H]2C1=O | . | . | . | . | 95*
O=C(O)c1ccccc1NS(=O)(=O)c1ccc(NNC(=S)Nc2ccc(OC(F)F)cc2)c([N+](=O)[O-])c1 | -12 | 19 | 110* | 27* | .
C[C@H]1CCCCO[C@H](CN(C)CC2CC2)[C@@H](C)CN([C@@H](C)CO)C(=O)c2cc(NC(=O)Nc3ccc4c(c3)OCO4)ccc2O1 | 36 | 1 | . | 35* | 3[16.7 µM]
O=C(O)CN1C(=O)/C(=C\c2cc(Br)ccc2OCc2ccc(Cl)cc2)SC1=S | -27 | 77* | 19 | 1 | .
COc1ccc2c3c([nH]c2c1)[C@H](CO)N(C(=O)c1cccnc1)CC31CCN(C(=O)Nc2cccc(F)c2)CC1 | -1 | 2 | . | 5 | .
Cc1nn(C)cc1NC(=O)C[C@@H]1CC[C@@H]2[C@H](COc3ccc(NC(=O)C(C)C)cc3C(=O)N2C)O1 | . | . | . | . | 29[16.7 µM]
CCS(=O)(=O)C1=NN2C(=N)/C(=C\c3ccc(SCc4ccco4)o3)C(=O)N=C2S1 | . | . | 95* | . | .
COc1cccc(/C=C2\SC(=S)N(CC3CCCO3)C2=O)c1 (configuration not stated) | -3 | 0 | 8 | 32* | .
SMILES | RAD52 inh | Casp6 inh | NSD2 HMT inh | MLL AF4-AF9 inh | miR122 inh
Cc1nn(C)c(C)c1S(=O)(=O)NCc1cccs1 | . | . | -4 | . | 109*
NNC(=O)CNC(=O)Nc1n[nH]c(=S)s1 | -6 | 61* | -1 | -6 | .
Cc1ccc(S(=O)(=O)N/N=C\c2ccc(C)o2)cc1 | -16 | 41* | 3 | -46 | .
COc1cccc(-c2ccc(C3[C@H]4CNC[C@@H]3N4S(=O)(=O)c3cccc(Cl)c3)cc2)c1 (some centres not stated) | 53* | 0 | . | -6 | .
O=S(=O)(c1ccccc1)N1CCN(C2CCCCCCC2)CC1 | . | . | . | . | 1
CC(=O)N1c2c(cc(Br)cc2S(=O)(=O)NCc2ccccc2)CC1C (configuration not stated) | -14 | 1 | -3 | 0 | 125*
